# Activity calls are given as the source filed them. How the source made its calls: active means hit-call score of the fitted dose curve at least 0.9, where 1 is the maximum; inactive means score below 0.9.
# Read-out: 3-Hydroxy-3-Methylglutaryl-CoA Synthase 2 (HMGCS2), HMGCS2 (gene 3158)
# Experiment: LTEA_HepaRG_HMGCS2: Life Technologies and Expression Analysis (LTEA) Assay for 3-Hydroxy-3-Methylglutaryl-CoA Synthase 2 (HMGCS2) using HepaRG (AID 2283504)
# Settings: mRNA level, 48 h; actives raise or lower the signal
# Description: LTEA_HepaRG is a cell based, multiplexed-readout assay that uses HepaRG, a human liver cell line, with measurements taken at 48 hours after chemical dosing on a 96-well plate.LTEA_HepaRG_HMGCS2 is one of 102 assay component(s) measured in the LTEA HepaRG cell culture assay. It is a marker of Steatosis.Data from the assay component LTEA_HepaRG_HMGCS2 was analyzed into 1 endpoint. This assay endpoint, LTEA_HepaRG_HMGCS2, was analyzed with bidirectional fitting relative to DMSO as the negative control and baseline of activity. Using a type of inducible reporter, measures of mRNA induction for gain or loss-of-signal activity can be used to understand regulation of transcription factor activity. To generalize the intended target to other relatable targets, this assay endpoint is annotated to the lyase intended target family, where the subfamily is HMG-CoA synthase.
# A total of 1060 chemcials from the ToxCast library were tested in eight-point concentration-response experiments. Cell culture and cytotoxicity assays were conducted at Thermo Fisher Scientific's Custom Services facility (Madison, WI). A single lot of human HepaRG cells (Thermo Fisher Scientific, Frederick, MD) was used for the cell culture experiments. 96-well format collagen type I coated plates of human HepaRG cells were prepared using established methods. Briefly, cryopreserved HepaRG cells were thawed, plated at a density of approximately 100,000 cells/well in HepaRG Thaw, Plate, and General Purpose media (HPRG770, Thermo Fisher Scientific), and incubated for 48 hours. 0.5% DMSO was selected as vehicle control to balance the requisite need of DMSO in HepaRG cultures to maintain differentiation (for example, baseline metabolism, proportions of hepatocytes vs. cholangiocytes), while enabling further hepatic receptor pathway activation (for example, PXR and CAR) in response to chemical exposure. 48 hours after plating, the culture medium was replaced with HepaRG Serum-Free Incudtion Media. Cells were exposed to each test chemical in duplicate and maintained in CO2 incubators for another 48 hours. Chemical plates were thawed to room temperature and 200x concentrations of treatment groups were prepared. 8-point conentration-reponse curves were made with the highest exposure at 100 uM, followed by half-log dilutions, all in 0.5% DMSO. Each test plate contained variouse controls, induction positive controls (1mM phenobarbital), cytotoxicity positive controls ([…] aflatoxin B1), vehicle controls (0.5% DMSO), and total lysis controls (0.5% DMSO). Cell morphology images were taken using an Essen IncuCyte FLR automated microscope, with six 96-well plates imaged in about 24 minutes. Images were captured and exported and JPEG files. Spent culture media was transfered to black-well plates for the LDH assay, and remaining media was sorted at -80 C for later use. Cells were treated with RLT buffer and frozen until shipped for gene expression analysis. Total RNA was isolated from the cell suspension in 75 uL of Buffer RLT (Qiagen, Germantown, MD 20874) by Quintiles/Expression Analysis (Durham, NC) using a custom isolation procedure. Total RNA from each plate well was transferred to a preamplification plate. Fluidigm's 96.96 Dynamic ArrayTM (Fluidigm, Amsterdam, the Netherlands) technology was used for gene expression analyses by quantitative reverse transcription polymerase chain reaction (qRT-PCR, performed by Quintiles/Expression Analysis, Durham, NC)89. Standard TaqManTM Assays (Applied Biosystems/ThermoFisher Scientific, Foster City, CA) were used to assess the expression of 93 genes selected based on their selectivity and sensitivity to important hepatic receptors known to be modulated by environmental chemicals; importance in human hepatocyte functionality; and hepatotoxicity. […]
Structure (SMILES),outcome,AC50
COc1ccc(O)c(C(C)(C)C)c1,inactive,–
ClC1=C(Cl)[C@]2(Cl)[C@@H]3[C@H]4C[C@H]([C@@H]5O[C@H]45)[C@@H]3[C@@]1(Cl)C2(Cl)Cl,–,30.5 µM (active)
CCSC(=O)N(CC)C1CCCCC1,inactive,–
CCCCCCOC(=O)c1ccccc1C(=O)OCCCCCC,inactive,–
CCC(C)(CC)c1cc(NC(=O)c2c(OC)cccc2OC)on1,inactive,–
O=C(O)C(F)(F)C(F)(F)C(F)(F)C(F)(F)C(F)(F)C(F)(F)C(F)(F)C(F)(F)C(F)(F)F,–,34 µM (active)
Clc1ccc(C(Cl)(Cl)Cl)cc1,inactive,–
CCOP(=S)(OCC)SCSC(C)(C)C,–,14.7 µM (active)
Oc1ccc(C(c2ccc(O)cc2)(C(F)(F)F)C(F)(F)F)cc1,–,79.4 µM (active)
CCCCCCCCCC[N+](C)(C)CCCCCCCCCC,–,77.4 µM (active)
O=C(O)C(F)(F)C(F)(F)C(F)(F)C(F)(F)C(F)(F)C(F)(F)C(F)(F)C(F)(F)F,–,80.4 µM (active)
CCC(=O)O[C@H]1CC[C@H]2[C@@H]3CCC4=CC(=O)CC[C@]4(C)[C@H]3CC[C@]12C,inactive,–
Oc1c(Cl)c(Cl)c(Cl)c(Cl)c1Cl,–,4.84 µM (active)
C1CC2OC2CC1C1CO1 (stereo not given),inactive,–
O=NN(c1ccccc1)c1ccccc1,inactive,–
O=C(NC(=O)c1cc(F)c(F)cc1Cl)Nc1cc(F)ccc1N1CCC(C(=O)O)CC1,–,20.3 µM (active)
Cc1cc2c3c(c1)C(c1ccccc1)=N[C@@H](NC(=O)c1ccncc1)C(=O)N3CC2,–,71.2 µM (active)
O=C(N[C@H]1CN2CCC1CC2)c1cc2ccoc2cn1,inactive,–
CN(C)CCO,inactive,–
ClC1=C(Cl)[C@]2(Cl)[C@@H]3[C@@H](Cl)[C@H]4O[C@H]4[C@@H]3C1(Cl)C2(Cl)Cl,–,18.4 µM (active)

Structure (SMILES),outcome,AC50
ClC1=C(Cl)[C@]2(Cl)[C@@H]3[C@@H]4C[C@@H]([C@H]5O[C@@H]45)[C@@H]3[C@@]1(Cl)C2(Cl)Cl,–,50 µM (active)
O=S(=O)(O)C(F)(F)C(F)(F)C(F)(F)C(F)(F)F,inactive,–
Cc1ccccc1[N+](=O)[O-],inactive,–
CC(c1ccc(O)cc1)(c1ccc(O)cc1)c1ccc(O)cc1,–,85.1 µM (active)
Oc1ccc(Cl)cc1Cl,inactive,–
O=C(NC(=O)c1c(F)cccc1F)Nc1cc(Cl)c(OC(F)(F)C(F)F)c(Cl)c1,–,34.7 µM (active)
Nc1ccc(-c2ccc(N)cc2)cc1,inactive,–
Cc1ccccc1CO[C@@H]1C[C@@]2(C(C)C)CC[C@]1(C)O2,inactive,–
Cc1cc(-c2ccc(N)c(C)c2)ccc1N,–,19.3 µM (active)
Cc1cccc(C)c1N,inactive,–
c1cc2ccc3cccc4ccc(c1)c2c34,inactive,–
CC(C)(c1ccccc1)c1ccc(O)cc1,inactive,–
CCNc1nc(NC(C)C)nc(SC)n1,–,50 µM (active)
C[C@]12CCC(=O)C=C1CC[C@@H]1[C@@H]2CC[C@@]2(C)[C@H]1CC[C@]2(C)O,–,69 µM (active)
Clc1ccc(Cl)cc1,inactive,–
CCCCCCCCOC(=O)c1ccccc1C(=O)OCCCCCCCC,inactive,–
CCC(C)(c1ccc(O)cc1)c1ccc(O)cc1,inactive,–
Cc1ccc(O)c(C)c1,inactive,–
O=C(O)C(F)(F)C(F)(F)C(F)(F)C(F)(F)C(F)(F)F,–,2.41 µM (active)
O=S(=O)(O)C(F)(F)C(F)(F)C(F)(F)C(F)(F)C(F)(F)C(F)(F)F,–,30.1 µM (active)

# — PubChem BioAssay (EPA / NIEHS)
